Measured values reported in PubChem BioAssay (NCATS).
Inconclusive results are not listed. Activity calls are given as the source filed them. Calls come from the whole dose curve.

Legend:
[1] = qHTS drug screen for cell cycle checkpoint inhibitors in PARPi-resistant BRCA-mutant ovarian cancer cell lines. (AID 1963452); details: PEO1/OlaR viability, CellTiter-Glo luminescence, 96 h, stronger effect = lower value
Outline: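 PEO1, PEO4 and PEO1/OlaR ovarian cancer cells, 600 per well, exposed 96 h at 37C to a dilution series. Viability read by CellTiter-Glo luminescence, normalized to DMSO and empty wells; activity summarized as Z-AUC.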

[2] = qHTS for identification of novel therapeutic agents for treatment of microphthalmiaassociated transcription factor (MiT) renal cell carcinoma (RCC) (AID 1963991); details: CellTiter-Glo, 48 h, stronger effect = lower value
Outline: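 Three TFE3-fusion RCC lines (UOK109, UOK124, UOK145), 500 cells/well in complete medium, were treated with MIPE 4.0 compounds for 48 hours at 37 C. Viability was by CellTiter-Glo luminescence, normalized to DMSO (100%) and empty wells (0%); curves fitted over 11 concentrations.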

[3] = measured here: PEO1 parental Z-AUC
[4] = TFE3-RCC UOK109 viability, measured here: UOK109 Z-AUC
[5] = TFE3-RCC viability, measured here: UOK124 Z-AUC
[6] = TFE3-RCC viability, measured here: UOK145 Z-AUC

Structure (SMILES) | Z-AUC [1] | Z-AUC [1, 3] | Z-AUC ([1]; measured here: PEO4 Z-AUC) | z-score [2, 4] | z-score [2, 5] | z-score [2, 6]
CC(C)n1cnc2c(NCCCCCCNC(=O)OC(C)(C)C)nc(NCCO)nc21 | 0.728 (inactive) | 0.841 | 1.56 | – | – | –
CS(=O)c1ccc(-c2nc(-c3ccc(F)cc3)c(-c3ccncc3)[nH]2)cc1 (configuration not stated) | 0.509 (inactive) | 0.495 | 0.786 | – | – | –
COc1ccc(-c2coc3cc(O)cc(O)c3c2=O)cc1 | 1.34 (inactive) | 0.911 | 1.85 | – | – | –
CC(=O)OC1C(C)OC(Oc2c(-c3ccc(O)cc3)oc3cc(O)cc(O)c3c2=O)C(O)C1OC(C)=O (configuration not stated) | -0.58 (inactive) | -0.801 | -0.512 | – | – | –
CNC(=O)c1ccc2cc(C3(O)CCn4cncc43)ccc2c1 (configuration not stated) | -0.914 (inactive) | -0.347 | -0.305 | 0.41 | 0.546 | 0.539
CC(C)(C)c1cc(C(=O)O)c(NC(=O)Nc2ccc3[nH]ncc3c2)s1 | -0.548 (inactive) | -0.418 | -0.766 | 0.185 | -0.00808 | 0.16
O=C(O)c1ccc(-c2c[nH]c3ncc(-c4ccccc4)cc23)cc1C1CCCC1 | 0.296 (inactive) | -0.104 | 0.0769 | 1.28 | 0.56 | 0.0409
COc1cc(NC(=O)c2ccc(-c3ccc(Cl)cc3)o2)cc(OC)c1 | -0.479 (inactive) | -0.389 | -0.303 | – | – | –
COc1ccc2cccc(CCNC(C)=O)c2c1 | -0.374 (inactive) | -0.478 | -0.326 | 0.892 | 0.661 | 0.732
COc1ccc(-n2c(C)c([N+](=O)[O-])c3ccc(O)cc32)cc1 | -0.721 (inactive) | -0.631 | -0.862 | 0.538 | 0.575 | 0.643
CN(C)Cc1ccc(-c2nc3cccc4c3n2CCNC4=O)cc1 | 0.426 (inactive) | 0.483 | 0.475 | – | – | –
COC1CCC(N(C(=O)C2CCC(C)CC2)c2cc(C3=CCCCC3)sc2C(=O)O)CC1 (configuration not stated) | -0.412 (inactive) | -0.941 | -0.935 | 0.459 | 1.37 | 0.333
O=C(O)C(O)Cc1ccc(O)c(O)c1 (configuration not stated) | 0.82 (inactive) | 1.05 | 0.735 | 0.888 | 1.07 | 1.23
O=C1C[C@@H](c2ccc(O)cc2)Oc2cc(O)cc(O)c21 | 0.649 (inactive) | 1.18 | 1.28 | 0.38 | 0.851 | 0.18
Cc1nc(N)sc1-c1ccnc(Nc2ccc(N3CCOCC3)cc2)n1 | -0.158 (inactive) | -0.029 | -0.545 | – | – | –
CC1(C)CCC2=C(O1)c1ccccc1C(=O)C2=O | 0.0983 (inactive) | -0.291 | 0.134 | – | – | –
O=c1cc(-c2ccccc2)oc2cc(O)cc(O)c12 | 1.05 (inactive) | 1.12 | 1.3 | 0.364 | 0.638 | 0.538
O=C(Nc1c(Cl)cncc1Cl)c1ccc(OC(F)F)c(OCC2CC2)c1 | 0.0747 (inactive) | 0.551 | 0.508 | -0.715 | 0.259 | 0.585
CC(C)(C)OC(=O)N[C@H]1CCCCCC=C[C@@H]2C[C@@]2(C(=O)NS(=O)(=O)C2CC2)NC(=O)[C@@H]2C[C@@H](OC(=O)N3Cc4cccc(F)c4C3)CN2C1=O | 0.565 (inactive) | 0.658 | 1.2 | 0.6 | 0.826 | 2.04
CC(C)(C)NC(=O)Nc1cccc(Nc2ncc(F)c(NC(C)(C)CO)n2)c1 | -0.707 (inactive) | -1.21 | -1.05 | 1.09 | -0.121 | 0.237
C=C1C(=O)OC(CCCCCCCC)C1C(=O)O (configuration not stated) | 0.778 (inactive) | 0.453 | 0.342 | 0.725 | 0.792 | 0.524
